The panel holds about 83,000 compounds, 20% with a hit somewhere; the sample as a whole holds those more often.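 Plates (96-well) were seeded with cells, treated with compound at one concentration, and incubated for 48 hours before percent growth was determined.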 Calls of active or inactive are those of the source. Rule for the calls: active = growth percent below 10; inactive = the rest.
Legend:
Assay in all cases: NCI-60 one-dose screen, 48 h (100 = growth as untreated, 0 = no growth, -100 = all killed)
Conditions in all cases: 10 µM unless noted
HCT-15 colon = system: HCT-15 colon
HT29 colon = system: HT29 colon
SNB-75 CNS = system: SNB-75 CNS
U251 CNS = system: U251 CNS
PC-3 prostate = system: PC-3 prostate
SK-MEL-5 melanoma = system: SK-MEL-5 melanoma
UACC-62 melanoma = system: UACC-62 melanoma
LOX IMVI melanoma = system: LOX IMVI melanoma
SK-MEL-28 melanoma = system: SK-MEL-28 melanoma
SK-MEL-2 melanoma = system: SK-MEL-2 melanoma
EKVX NSCLC = system: EKVX NSCLC
SN12C renal = system: SN12C renal
UO-31 renal = system: UO-31 renal
TK-10 renal = system: TK-10 renal
ACHN renal = system: ACHN renal
CAKI-1 renal = system: CAKI-1 renal
A498 renal = system: A498 renal
CCRF-CEM leukemia = system: CCRF-CEM leukemia
MOLT-4 leukemia = system: MOLT-4 leukemia

Measured: growth

O=C1Nc2ccc(F)cc2/C1=C\c1nc(-c2ccccc2F)n2ccccc12
active: ACHN renal 8.93%
inactive: HCT-15 colon 26.3% | HT29 colon 13.8% | SNB-75 CNS 95.8% | U251 CNS 73.5% | PC-3 prostate 76.3% | SK-MEL-5 melanoma 89.7% | UACC-62 melanoma 94.6% | LOX IMVI melanoma 61% | SK-MEL-28 melanoma 130% | SK-MEL-2 melanoma 38.3% | EKVX NSCLC 102% | SN12C renal 87.1% | UO-31 renal 77.6% | TK-10 renal 97.5% | CAKI-1 renal 68.4% | A498 renal 111% | CCRF-CEM leukemia 70.8% | MOLT-4 leukemia 81.2%

Cc1cc(F)ccc1S(=O)(=O)Nc1cc(-c2c(O)ccc3ccccc23)c(O)c2ccccc12
inactive: HCT-15 colon 10.7% | HT29 colon 52.8% | SNB-75 CNS 46.2% | U251 CNS 18.6% | PC-3 prostate 15.5% | LOX IMVI melanoma 16% | SK-MEL-28 melanoma 29.4% | EKVX NSCLC 19% | SN12C renal 46.6% | UO-31 renal 20.3% | TK-10 renal 72.7% | CAKI-1 renal 51.5% | A498 renal 57.7% | CCRF-CEM leukemia 21.9% | MOLT-4 leukemia 17.6%
active: SK-MEL-5 melanoma -63.6% | UACC-62 melanoma 2.8% | SK-MEL-2 melanoma 5.32% | ACHN renal -7.97%

COc1ccc(-c2cc(C(=O)N3N=C(c4ccc(N)cc4)CC3c3ccccc3)c3ccccc3n2)cc1 (configuration not stated)
active: SNB-75 CNS -1.79%
inactive: HCT-15 colon 24.6% | HT29 colon 10.3% | U251 CNS 36.9% | PC-3 prostate 32.5% | SK-MEL-5 melanoma 36.2% | UACC-62 melanoma 40.3% | LOX IMVI melanoma 39.7% | SK-MEL-28 melanoma 53.1% | SK-MEL-2 melanoma 39.8% | EKVX NSCLC 70.8% | SN12C renal 51.7% | UO-31 renal 45.5% | TK-10 renal 58.4% | ACHN renal 37.6% | CAKI-1 renal 24.5% | A498 renal 29.1% | CCRF-CEM leukemia 25.6% | MOLT-4 leukemia 35.2%

Cc1cc(N2CCN(C)CC2)nc(NCc2cc(Nc3ccnc4cc(Cl)ccc34)ccc2F)n1
inactive: SNB-75 CNS 21.2% | PC-3 prostate 28.6% | EKVX NSCLC 27.4% | CAKI-1 renal 12.9% | MOLT-4 leukemia 10.2%
active: HCT-15 colon -17.6% | HT29 colon -56.1% | U251 CNS -51.3% | SK-MEL-5 melanoma -98% | UACC-62 melanoma -59.1% | LOX IMVI melanoma -70.1% | SK-MEL-28 melanoma -75.4% | SK-MEL-2 melanoma -67.8% | SN12C renal -20.8% | UO-31 renal -27.1% | TK-10 renal -29.5% | ACHN renal -10.6% | A498 renal -40.7% | CCRF-CEM leukemia -4.6%

COc1ccc(/C=C/C(=O)c2ccc(Nc3nc(Nc4ccc(F)cc4)nc(Nc4ccc(Cl)cc4)n3)cc2)cc1
inactive: HCT-15 colon 100% | HT29 colon 94.1% | SNB-75 CNS 95.6% | U251 CNS 111% | PC-3 prostate 81.4% | SK-MEL-5 melanoma 83.6% | UACC-62 melanoma 105% | LOX IMVI melanoma 102% | SK-MEL-28 melanoma 110% | SK-MEL-2 melanoma 55.1% | EKVX NSCLC 86.2% | SN12C renal 112% | UO-31 renal 75.6% | TK-10 renal 137% | ACHN renal 106% | CAKI-1 renal 86.5% | A498 renal 118% | MOLT-4 leukemia 22.3%
active: CCRF-CEM leukemia 8.9%

CCCCCCCCCCCCCCCCCCOc1ccccc1CC(=O)OCC[N+]1(C)CCOCC1
inactive: HCT-15 colon 90% | HT29 colon 47.9% | SNB-75 CNS 19.7% | U251 CNS 30.1% | PC-3 prostate 41.1% | SK-MEL-5 melanoma 79.8% | UACC-62 melanoma 60.8% | LOX IMVI melanoma 55.9% | SK-MEL-28 melanoma 85.7% | SK-MEL-2 melanoma 91.5% | EKVX NSCLC 86.7% | SN12C renal 31.4% | UO-31 renal 67.9% | TK-10 renal 43.5% | ACHN renal 89.6% | CAKI-1 renal 49.1% | A498 renal 64.1% | CCRF-CEM leukemia 30.1% | MOLT-4 leukemia 46.9%

CCOC(=O)c1c(C)c2c(n1C)CSc1cc(S(=O)(=O)c3ccccc3)c(=O)[nH]c1-2
active: HT29 colon 0.904% [100 µM] | SK-MEL-5 melanoma -6.57% [100 µM] | UACC-62 melanoma 1.08% [100 µM]
inactive: HCT-15 colon 24.7% [100 µM] | SNB-75 CNS 32.1% [100 µM] | U251 CNS 35.7% [100 µM] | PC-3 prostate 15.9% [100 µM] | LOX IMVI melanoma 31.9% [100 µM] | SK-MEL-28 melanoma 41% [100 µM] | SK-MEL-2 melanoma 30.7% [100 µM] | EKVX NSCLC 14.7% [100 µM] | SN12C renal 24.8% [100 µM] | UO-31 renal 22.7% [100 µM] | TK-10 renal 24.8% [100 µM] | ACHN renal 25.9% [100 µM] | CAKI-1 renal 26.3% [100 µM] | A498 renal 44.9% [100 µM] | CCRF-CEM leukemia 29.2% [100 µM] | MOLT-4 leukemia 41.5% [100 µM]

O=C(Nc1cccnc1Nc1ccc(Cl)cc1)c1cn(Cc2ccc(F)cc2)nn1
inactive: HCT-15 colon 95.4% | HT29 colon 113% | SNB-75 CNS 94.6% | U251 CNS 99% | PC-3 prostate 94.5% | SK-MEL-5 melanoma 100% | UACC-62 melanoma 100% | LOX IMVI melanoma 104% | SK-MEL-28 melanoma 115% | SK-MEL-2 melanoma 102% | EKVX NSCLC 92.6% | SN12C renal 95.9% | UO-31 renal 70.9% | TK-10 renal 96.9% | ACHN renal 101% | CAKI-1 renal 93.1% | A498 renal 88.6% | CCRF-CEM leukemia 98.6% | MOLT-4 leukemia 106%
